Experimental data taken from PubChem BioAssay (Tox21).
Inconclusive results are not listed. Active and inactive are the calls of the source. Calls follow the shape of the full dose curve. Residues, ends and D or L forms follow the SMILES beside them.

Experiments:
[1] = molecular target: Acetylcholinesterase (Homo sapiens) (UniProt P22303); test: Acetylcholinesterase (AChE) small molecule antagonists: colormetric cell-based qHTS assay (AID 1347395); also: nearly all actives have a fitted effect of over 30% in size
Method in brief: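 SH-SY5Y cells attached overnight, exposed to compound 30 min at 37 C, then given DTNB/acetylthiocholine; after 90 min at 37 C, colorimetric thiocholine read gives cellular AChE activity.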

[2] = molecular target: Acetylcholinesterase (Homo sapiens) (UniProt P22303); test: Acetylcholinesterase (AChE) small molecule antagonists: enzyme-based qHTS assay (AID 1347397); conditions: Potency: AChE enzyme activity inhibition; outcome: AChE enzyme activity inhibition; also: nearly all actives have a fitted effect of over 55% in size
Method in brief: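 Recombinant human AChE, dispensed at 50 mU/mL, was preincubated with Tox21 10K compounds or DMSO vehicle for 30 min at room temperature. DTNB plus acetylthiocholine was then added, and thiocholine was measured colorimetrically after a further 10 min.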

[3] = molecular target: Acetylcholinesterase (Homo sapiens) (UniProt P22303); test: Acetylcholinesterase (AChE) small molecule antagonists: fluorescence cell-based qHTS assay (AID 1347398); conditions: Potency: AChE activity; outcome: AChE activity; also: nearly all actives have a fitted effect of over 50% in size
Method in brief: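 Human SH-SY5Y cells were plated overnight at 37 C, exposed to compound for 30 min at 37 C, 5% CO2, then given acetylthiocholine plus Thiolite Green for 40 min at room temperature; thiocholine fluorescence (Ex/Em 490/520 nm) reports endogenous AChE activity.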

[4] = molecular target: Acetylcholinesterase (Homo sapiens) (UniProt P22303); test: Acetylcholinesterase (AChE) small molecule antagonists: enzyme-based qHTS assay with human liver microsomes (AID 1347399); conditions: Potency: qHTS inhibition; outcome: qHTS inhibition; also: nearly all actives have a fitted effect of over 60% in size
Method in brief: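 Recombinant human AChE (50 mU/mL in the enzyme mix) and human liver microsomes (0.25 mg/mL final) were preincubated with compound and NADPH (0.25 mg/mL final) for 30 min at 37 C. Acetylthiocholine/DTNB was then added; thiocholine was read colorimetrically after 10 min at room temperature.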

Measured: Potency

Acetylcholinesterase (Homo sapiens), sequence (P22303 whole entry, looked up): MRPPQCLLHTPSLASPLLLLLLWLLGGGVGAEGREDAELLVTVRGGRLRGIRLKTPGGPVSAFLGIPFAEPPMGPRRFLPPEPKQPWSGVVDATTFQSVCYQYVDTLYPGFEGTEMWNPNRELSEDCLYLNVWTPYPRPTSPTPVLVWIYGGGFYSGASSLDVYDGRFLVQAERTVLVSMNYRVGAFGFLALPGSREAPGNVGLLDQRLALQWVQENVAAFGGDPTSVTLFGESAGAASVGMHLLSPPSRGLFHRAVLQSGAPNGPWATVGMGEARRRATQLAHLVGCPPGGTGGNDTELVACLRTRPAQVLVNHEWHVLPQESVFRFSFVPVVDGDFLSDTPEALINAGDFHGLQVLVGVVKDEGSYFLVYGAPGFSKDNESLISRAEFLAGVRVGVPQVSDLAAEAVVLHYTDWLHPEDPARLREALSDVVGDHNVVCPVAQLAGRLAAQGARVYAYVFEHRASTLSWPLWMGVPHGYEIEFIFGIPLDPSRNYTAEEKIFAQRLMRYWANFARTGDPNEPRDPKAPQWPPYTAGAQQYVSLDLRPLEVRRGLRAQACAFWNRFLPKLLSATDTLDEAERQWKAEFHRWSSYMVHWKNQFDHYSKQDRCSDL

COc1ccccc1N1CCN(CC(O)COc2cc(OC)c(OC)c(OC)c2)CC1 (stereo unspecified)
inactive: all assays above

CO[Si](CCCCl)(OC)OC
inactive: all assays above

C[C@H](O)C(=O)Nc1c(I)c(C(=O)NC(CO)CO)c(I)c(C(=O)NC(CO)CO)c1I
inactive: all assays above

CCCCc1ccc2cccc(S(=O)(=O)O)c2c1
inactive: all assays above

CC1OC(=O)C(C)OC1=O (stereo unspecified)
inactive: all assays above

CC(=O)N[C@@H](CO)C(=O)N[C@@H](CC(=O)O)C(=O)N[C@@H](CCCCN)C(=O)N1CCC[C@H]1C(=O)O (Ac-SDKP-OH)
inactive: all assays above

O=C(C(Cl)Cl)N1CCOC12CCCCC2
inactive: all assays above

C=CC(=O)OCC1CCCO1 (stereo unspecified)
inactive: all assays above

OCCCCCCO
inactive: all assays above

Cc1ccc(O)c([N+](=O)[O-])c1
inactive: all assays above

[O-][n+]1cccc(CO)c1
inactive: all assays above

CCCCCCCCCCCCCC(=O)OC
inactive: all assays above

CCCOC(=O)c1ccc(N)cc1
inactive: all assays above

O=C(O)CCN(C1(C(=O)NO)CCCC1)S(=O)(=O)c1ccc(Oc2ccc(F)cc2)cc1
inactive: all assays above
